CHRM1 PAM: human M1 muscarinic receptor positive allosteric modulators, primary screen, CHO-K1 cells, Fluo-8 calcium fluorescence, 1536-well; hit rate 0.088% among 360,000; activation, % at 3 µM; AID 588819, 2011; CHO-K1 hM1, ACh EC20; 0% = ACh EC20, 100% = maximal ACh; Muscarinic acetylcholine receptor M1 (Homo sapiens), P11229; in the data active = activation above about 19%, passing the limit was not always enough
Target sequence (P11229 whole entry, looked up): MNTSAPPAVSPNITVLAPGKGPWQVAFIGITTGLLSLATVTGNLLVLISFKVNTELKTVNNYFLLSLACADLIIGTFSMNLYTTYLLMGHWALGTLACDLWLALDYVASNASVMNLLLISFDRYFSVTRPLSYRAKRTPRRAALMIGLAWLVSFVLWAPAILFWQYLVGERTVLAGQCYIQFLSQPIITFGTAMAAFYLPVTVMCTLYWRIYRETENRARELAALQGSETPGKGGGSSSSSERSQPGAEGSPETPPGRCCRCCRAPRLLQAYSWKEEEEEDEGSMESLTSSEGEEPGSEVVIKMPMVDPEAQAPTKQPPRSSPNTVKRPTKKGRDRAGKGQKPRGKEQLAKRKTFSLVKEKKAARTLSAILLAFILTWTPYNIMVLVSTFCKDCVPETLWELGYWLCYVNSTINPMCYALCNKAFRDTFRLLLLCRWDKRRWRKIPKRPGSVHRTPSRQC
M1 ag: human M1 muscarinic receptor agonists, primary screen, Fluo-8 calcium fluorescence, CHO-K1 cells, HTS; Muscarinic acetylcholine receptor M1 (Homo sapiens), P11229; CHO-K1 hM1, agonist mode; 0% DMSO, 100% acetylcholine EC100; activation, % at 3 µM; hit rate 0.33% among 360,000;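 active = activation above the run's mean compound activation plus 3 SD, cut at about 16% in these data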;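 also: peak over basal fluorescence ratio within a 140 s kinetic read after compound addition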
CHO-K1 Ca PAM: nonselective calcium activators in parental CHO-K1 cells, primary screen, counter-screen for M1 PAM project, cell-based, Fluo-8 calcium fluorescence, full deck, 1536-well | ATP EC20; 0% at ATP EC20, 100% at ATP max | activation, % at 3 µM | hit rate 0.02% among 360,000;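 active = activation above the run cutoff, the mean activation of all test compounds plus 3 SD, cut at about 40% in these data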;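 also: peak over basal fluorescence ratio in a 140 s read after ATP addition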
M1 antag: human M1 muscarinic receptor antagonists, primary screen, CHO-K1 cells, Fluo-8 calcium fluorescence, 1536-well. AID 588852, 2011. inhibition, % at 3 µM. CHO-K1 hM1, ACh EC80 antagonist. hit rate 1.3% among 360,000;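 active = percent inhibition above its own plate's cutoff, namely the mean of that plate's compound wells plus 3 SD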;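 also: peak over basal fluorescence ratio during 140 s after agonist addition; 0% = ACh EC80 plus DMSO and 100% = DMSO alone without agonist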
CHO-K1 Ca antag: nonselective inhibitor or artifact in parental CHO-K1 cells. ATP-induced calcium, Fluo-8 fluorescence. inhibition, % at 3 µM. hit rate 0.6% among 360,000. AID 602250;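 active = inhibition above a per-plate cutoff, the plate's mean sample inhibition plus 3 SD, cut at about 24% in these data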;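 also: 0% = DMSO plus EC80 ATP and 100% = DMSO alone without ATP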
CHO-K1 Ca ag: counter-screen for M1 agonists: effect in parental CHO-K1 cells. Fluo-8 calcium fluorescence; scaled to maximal ATP response, vehicle zero. activation, % at 3 µM. hit rate 0.48% among 360,000. AID 602248, 2012; in the data active = activation above about 15%;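 also: untransfected CHO-K1 host cells lacking M1 receptor as counterscreen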
Starred values were filed as active, the others as inactive; + = active, no number. Hits are enriched below; roughly 2.3% of the tested compounds scored in any of these assays.

SMILES | CHRM1 PAM | M1 ag | CHO-K1 Ca PAM | M1 antag | CHO-K1 Ca antag | CHO-K1 Ca ag
O=C(NCc1cccs1)C1CCC(=O)N(Cc2cccc(C(F)(F)F)c2)C1 (centres undefined) | 18 | 7 | 13 | -4 | 2 | 0
Cc1[nH]n(C(N)=S)c(=O)c1N=Nc1cccc([N+](=O)[O-])c1C | 6 | 8 | -3 | 0 | 10 | 26*
Cc1ccc(-n2nc3c(=O)n(C(C)C(=O)NCCC4=CCCCC4)nc(C)c3c2C)cc1 (centres undefined) | -11 | -1 | 4 | 16 | 5 | 8
COc1ccc(N2CC(O)(c3ccc(OC(F)F)cc3)[N+]3=C2CCCC3)cc1 (centres undefined) | -19 | -7 | 7 | 42* | -3 | 0
c1ccc(CNc2ncnc3nc[nH]c23)cc1 | 2 | -1 | 10 | -20 | 7 | -1
CCN(CC)CC(C)(C)COC(=O)c1oc2ccccc2c1C | -22 | -7 | -6 | 32* | -11 | 0
COc1ccc(C(=O)N2CCN=C2c2ccccc2)cc1OC | -8 | 0 | -6 | 3 | 26* | 0
CC(=O)N1CCCC(C)(C(=O)Nc2ccc3oc(C)nc3c2)C1 (centres undefined) | 8 | -2 | -14 | -10 | 27* | 0
O=C(CN1C(=O)NC2(CCCc3ccccc32)C1=O)N1CCCCC1 (centres undefined) | 1 | -1 | -4 | -2 | -8 | 1
O=C(O)c1cn(Cc2ccccc2)c2ccccc2c1=O | -11 | 82* | 23 | 62* | -5 | 1
CN(C)CCCNC(=O)C1(O)c2cc(Br)ccc2NC(=O)N1c1c(F)cccc1F (centres undefined) | -1 | -2 | -6 | -8 | -6 | 0
CCOC(=O)C1=CN(Cc2ccco2)S(=O)(=O)NC1CC (centres undefined) | 1 | -3 | 13 | 0 | -23 | 0
Cc1ccc(N(C(=O)C2CCCC2)C2C=CS(=O)(=O)C2)cc1 (centres undefined) | -7 | -1 | -2 | -1 | 3 | 0
Cc1noc(C)c1-c1csc(N2CCC(C(N)=O)CC2)n1 | -5 | -5 | -11 | 12 | 0 | 0
CC(=O)Nc1ccc(NC(=O)COC(=O)c2c3c(nc4ccccc24)CCN(Cc2ccccc2)C3)cc1 | -23 | 3 | -9 | 45* | 5 | 6
FC(F)Oc1ccc(NC(=S)NC2CCCCCCC2)cc1 | -24 | -6 | 0 | 34* | 8 | 14
CCc1nc2c(OCCOc3ccc(F)cc3)cccn2c1N(C)C(=O)c1ccc(OC)cc1 | -24 | -9 | 6 | 22 | -2 | 1
CSc1cccc(NS(=O)(=O)c2cc(Br)cnc2N)c1 | -24 | -6 | -1 | 63* | -17 | 2
S=C(NCc1ccccc1)NC1CCSc2ccccc21 (centres undefined) | -17 | -3 | -6 | 24 | -6 | 6
N=c1occ(C(=O)c2cc(F)ccc2O)cc1C(=O)NC1CCCCC1 | -11 | 0 | -15 | 17 | 24* | 5
O=C(NCc1cccc2ccsc12)c1cccs1 | 3 | -6 | -1 | -4 | -8 | -1
Cn1c(CC(O)c2nc3ccccc3n2C)nc2ccccc21 (centres undefined) | 4 | -2 | 1 | -6 | 10 | 0
CCC[N+]1(CC#CC(O)(c2ccccc2)C2CCCCC2)CCCCC1 (centres undefined) | -28 | -7 | -4 | 99* | 1 | 0
CN(CC(=O)Nc1ccc(C(N)=O)cc1)CC(=O)Nc1ccccc1Br | 5 | 4 | -17 | -7 | 2 | 1
COc1ccc(OCC(=O)OC2CCN(C)CC2)cc1 | 6 | -3 | 17 | -2 | -11 | 0
SMILES | CHRM1 PAM | M1 ag | CHO-K1 Ca PAM | M1 antag | CHO-K1 Ca antag | CHO-K1 Ca ag
Cc1ccc(NC(=O)c2ccc(=O)n(CC(=O)Nc3ccccc3)n2)cc1 | 4 | 1 | 10 | -1 | -13 | 4
Cc1ccc(OC(C)C(=O)OCC(=O)Nc2sccc2C(N)=O)cc1 (centres undefined) | -8 | 4 | -10 | 17 | 5 | 15*
O=C(CCn1c(=O)[nH]c2ccsc2c1=O)Nc1ccc(F)c(F)c1 | 7 | -2 | 10 | -4 | -4 | 1
CCCN(C(=O)CSCc1ccccc1C)c1c(N)n(Cc2ccccc2)c(=O)[nH]c1=O | 26* | 5 | 11 | -27 | -12 | 1
COc1ccc(C2/C=C\CN(C(=O)C3CC3)CC(=O)N2Cc2ccc(F)cc2)cc1 (centres undefined) | -15 | -3 | -21 | 25 | 25* | -1
CCOc1ccc(NC(=O)CN2CCN(C3c4ccccc4-c4ccccc43)CC2)cc1 | 0 | -4 | 2 | 1 | -4 | 0
C=CCC1(C#N)C(SC)=NC2=C(C(=O)CC(C)(C)C2)C1c1ccc(Br)cc1 (centres undefined) | -1 | -7 | 12 | -13 | -8 | 0
N#CC(C#N)=C1C=C2C=C(N3CCCCCC3)CCC2CC1 (centres undefined) | -33 | + | -14 | 102* | 102* | 939*
CC(C)CC1Nc2ccc(C(=O)NCCCN3CCCCC3C)cc2NC1=O (centres undefined) | 1 | -5 | 17 | -3 | -8 | 1
COc1ccc(S(=O)(=O)NCCc2ccccc2)cc1 | -9 | 0 | 0 | 29* | -1 | 0
O=C(Nc1csc([N+](=O)[O-])c1)Nc1ccccc1Cl | -16 | 2 | -10 | 41* | 27* | 16*
CCCCCOc1ccc(/C(C)=N/NC2=NCCN2)cc1 | 7 | -4 | 5 | -12 | -6 | 0
S=C(NCc1ccc(Cl)cc1)NCc1ccco1 | 12 | -1 | -23 | -9 | 5 | 1
CCCCCCCCCCOC(=O)Cn1c(COc2cccc(C)c2)[n+](C)c2ccccc21 | -22 | 9 | 4 | 36* | 9 | 0
CCOC(=O)c1ccc(NS(=O)(=O)c2c(C)[nH]c(C)c2C(=O)N2CCCCC2)cc1 | 2 | 1 | 6 | 8 | -9 | 6
Cc1ccc(/C=N/NC(=O)c2nnn(-c3nonc3N)c2-c2ccc3c(c2)OCO3)s1 | 1 | 25* | 19 | -1 | -13 | 22*
CCOc1ccc(-c2c(C(=O)N/N=C/c3c[nH]c4ccccc34)nnn2-c2nonc2N)cc1 | 9 | 2 | -23 | 1 | 25* | 1

High-throughput results: PubChem, The Scripps Research Institute Molecular Screening Center
